Experimental data reported in the supplement of paper PMC10849652.
The full data set covers some 7,900 targets. This sample favours those with a hit. About 0.6% of all pairs of compound and target were hits. Unmarked numbers belong to inactive results.

Compound: CN(C)CC(=O)Nc1ccc2[nH]c(=O)c3ccccc3c2c1
Assay: log2 fold change, soluble protein after heating vs DMSO (PISA); higher = thermal stabilisation; K562 cells, 10 uM, 30 min; active = over 0.2 and 3.5 SD of the protein, either way, in both replicates (recomputed)
In short: (§1)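 K562 cells at 2×10^6 cells/mL were treated with 10 μM compound for 30 min. Aliquots were heated for 3 min across 48°C-58°C, pooled, and extracted in PBS with 0.5% NP-40 at 4°C; soluble protein was the supernatant after 21,000xg for 90 min. Soluble protein was quantified by TMTpro 16plex LC-MS/MS with channel sums equalised, and reported as log2 fold change in thermal stability against DMSO controls, with values from duplicates.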

UniProt Q92828, sequence (Q92828 whole entry, looked up): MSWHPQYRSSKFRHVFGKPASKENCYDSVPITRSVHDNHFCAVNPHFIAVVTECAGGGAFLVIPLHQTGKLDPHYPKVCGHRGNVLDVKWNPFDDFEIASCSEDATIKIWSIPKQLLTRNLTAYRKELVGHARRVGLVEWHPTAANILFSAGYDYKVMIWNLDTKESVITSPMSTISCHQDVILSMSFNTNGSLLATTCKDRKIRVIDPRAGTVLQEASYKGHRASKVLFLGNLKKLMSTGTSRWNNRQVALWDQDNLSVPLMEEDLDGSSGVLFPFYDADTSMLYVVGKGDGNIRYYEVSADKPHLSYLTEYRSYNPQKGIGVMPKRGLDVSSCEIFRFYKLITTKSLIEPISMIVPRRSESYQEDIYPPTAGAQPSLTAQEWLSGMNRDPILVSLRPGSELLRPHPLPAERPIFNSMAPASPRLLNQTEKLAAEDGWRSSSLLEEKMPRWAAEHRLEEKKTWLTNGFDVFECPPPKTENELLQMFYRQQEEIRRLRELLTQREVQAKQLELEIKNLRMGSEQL
UniProt P49336, sequence (P49336 whole entry, looked up): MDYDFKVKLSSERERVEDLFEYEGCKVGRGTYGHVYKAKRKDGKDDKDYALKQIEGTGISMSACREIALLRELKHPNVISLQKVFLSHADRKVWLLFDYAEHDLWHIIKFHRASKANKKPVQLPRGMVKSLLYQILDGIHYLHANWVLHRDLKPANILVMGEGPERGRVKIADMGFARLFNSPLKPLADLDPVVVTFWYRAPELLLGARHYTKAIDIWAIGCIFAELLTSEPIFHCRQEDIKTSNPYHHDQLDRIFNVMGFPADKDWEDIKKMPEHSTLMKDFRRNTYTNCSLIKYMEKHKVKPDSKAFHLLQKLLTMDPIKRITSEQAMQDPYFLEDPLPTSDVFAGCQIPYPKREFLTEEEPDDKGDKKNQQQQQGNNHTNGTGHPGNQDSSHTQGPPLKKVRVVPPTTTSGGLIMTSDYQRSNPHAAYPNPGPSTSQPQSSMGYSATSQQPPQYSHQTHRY
UniProt Q96G28, sequence (Q96G28 whole entry, looked up): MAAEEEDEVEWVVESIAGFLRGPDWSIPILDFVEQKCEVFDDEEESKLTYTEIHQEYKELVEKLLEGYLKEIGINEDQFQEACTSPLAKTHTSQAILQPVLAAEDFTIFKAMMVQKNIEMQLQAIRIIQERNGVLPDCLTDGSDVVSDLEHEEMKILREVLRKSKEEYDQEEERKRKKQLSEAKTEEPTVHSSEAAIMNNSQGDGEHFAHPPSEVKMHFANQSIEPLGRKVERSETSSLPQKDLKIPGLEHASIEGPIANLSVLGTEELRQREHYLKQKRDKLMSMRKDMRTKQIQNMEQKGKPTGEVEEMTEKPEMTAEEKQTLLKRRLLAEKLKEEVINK
UniProt P24311, sequence (P24311 whole entry, looked up): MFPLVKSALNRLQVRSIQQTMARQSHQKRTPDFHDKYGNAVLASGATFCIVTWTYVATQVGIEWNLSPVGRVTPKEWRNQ
UniProt Q00537, sequence (Q00537 whole entry, looked up): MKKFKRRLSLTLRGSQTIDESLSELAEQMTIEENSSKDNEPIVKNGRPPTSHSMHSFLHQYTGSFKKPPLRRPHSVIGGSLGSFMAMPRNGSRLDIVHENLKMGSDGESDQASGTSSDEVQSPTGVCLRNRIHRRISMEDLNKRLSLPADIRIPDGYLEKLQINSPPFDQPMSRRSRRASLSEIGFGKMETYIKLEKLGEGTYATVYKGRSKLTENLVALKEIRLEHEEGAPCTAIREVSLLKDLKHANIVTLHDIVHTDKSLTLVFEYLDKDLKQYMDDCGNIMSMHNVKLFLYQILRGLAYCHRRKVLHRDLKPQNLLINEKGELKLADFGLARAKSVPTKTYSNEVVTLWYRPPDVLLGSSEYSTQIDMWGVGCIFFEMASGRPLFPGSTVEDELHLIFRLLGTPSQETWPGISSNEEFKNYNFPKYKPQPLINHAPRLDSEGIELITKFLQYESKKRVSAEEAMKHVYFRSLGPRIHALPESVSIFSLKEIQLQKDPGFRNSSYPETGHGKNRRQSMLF
UniProt Q9BSQ5, sequence (Q9BSQ5 whole entry, looked up): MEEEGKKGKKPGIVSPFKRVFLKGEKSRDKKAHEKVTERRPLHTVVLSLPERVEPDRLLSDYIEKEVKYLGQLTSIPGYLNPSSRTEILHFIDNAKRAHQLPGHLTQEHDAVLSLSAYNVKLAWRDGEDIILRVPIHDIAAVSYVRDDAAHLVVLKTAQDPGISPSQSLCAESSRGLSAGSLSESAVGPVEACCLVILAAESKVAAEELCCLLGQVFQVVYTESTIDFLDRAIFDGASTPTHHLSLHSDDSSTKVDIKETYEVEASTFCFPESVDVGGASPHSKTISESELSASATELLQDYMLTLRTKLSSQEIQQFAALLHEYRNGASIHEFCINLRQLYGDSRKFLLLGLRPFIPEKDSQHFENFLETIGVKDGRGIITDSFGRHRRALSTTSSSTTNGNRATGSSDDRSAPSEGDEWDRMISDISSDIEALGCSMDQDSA
UniProt Q96MX0, sequence (Q96MX0 whole entry, looked up): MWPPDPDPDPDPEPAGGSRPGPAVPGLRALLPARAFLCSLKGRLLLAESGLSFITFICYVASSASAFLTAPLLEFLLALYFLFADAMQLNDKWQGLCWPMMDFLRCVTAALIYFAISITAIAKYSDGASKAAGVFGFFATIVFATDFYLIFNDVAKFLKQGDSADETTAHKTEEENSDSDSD
UniProt Q6UUV7, sequence (Q6UUV7 whole entry, looked up): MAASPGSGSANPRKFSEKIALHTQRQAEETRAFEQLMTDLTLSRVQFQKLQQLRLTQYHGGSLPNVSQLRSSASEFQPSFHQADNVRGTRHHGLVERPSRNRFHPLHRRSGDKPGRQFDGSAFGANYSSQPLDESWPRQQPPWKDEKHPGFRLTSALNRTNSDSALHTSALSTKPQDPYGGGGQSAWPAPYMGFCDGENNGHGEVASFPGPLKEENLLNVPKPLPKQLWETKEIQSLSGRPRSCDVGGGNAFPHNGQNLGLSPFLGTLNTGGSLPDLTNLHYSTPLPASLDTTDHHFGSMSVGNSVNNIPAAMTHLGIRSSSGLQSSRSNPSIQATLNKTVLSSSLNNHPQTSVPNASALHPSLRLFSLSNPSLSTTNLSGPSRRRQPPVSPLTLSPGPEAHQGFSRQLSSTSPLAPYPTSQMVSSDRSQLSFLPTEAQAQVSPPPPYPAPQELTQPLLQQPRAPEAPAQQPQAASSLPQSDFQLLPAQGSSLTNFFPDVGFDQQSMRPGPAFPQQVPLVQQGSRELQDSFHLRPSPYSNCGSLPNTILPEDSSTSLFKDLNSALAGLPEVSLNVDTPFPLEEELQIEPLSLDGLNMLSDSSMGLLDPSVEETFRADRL
UniProt Q6UUV9, sequence (Q6UUV9 whole entry, looked up): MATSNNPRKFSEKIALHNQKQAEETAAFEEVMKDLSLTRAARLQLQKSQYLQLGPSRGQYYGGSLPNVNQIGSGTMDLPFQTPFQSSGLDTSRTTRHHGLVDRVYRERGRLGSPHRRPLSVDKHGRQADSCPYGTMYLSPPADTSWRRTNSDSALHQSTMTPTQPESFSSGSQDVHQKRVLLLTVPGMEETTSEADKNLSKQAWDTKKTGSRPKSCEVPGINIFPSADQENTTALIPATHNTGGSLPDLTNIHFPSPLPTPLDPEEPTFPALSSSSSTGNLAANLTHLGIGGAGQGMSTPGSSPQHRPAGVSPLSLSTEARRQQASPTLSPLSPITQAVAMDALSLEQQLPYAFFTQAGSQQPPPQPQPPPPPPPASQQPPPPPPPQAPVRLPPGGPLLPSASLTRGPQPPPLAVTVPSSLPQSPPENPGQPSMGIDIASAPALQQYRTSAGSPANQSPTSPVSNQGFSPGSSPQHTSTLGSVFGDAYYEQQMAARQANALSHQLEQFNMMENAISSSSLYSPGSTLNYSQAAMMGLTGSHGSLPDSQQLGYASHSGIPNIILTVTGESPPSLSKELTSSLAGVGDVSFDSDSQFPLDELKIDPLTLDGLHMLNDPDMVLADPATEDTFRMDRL
UniProt Q9UBY8, sequence (Q9UBY8 whole entry, looked up): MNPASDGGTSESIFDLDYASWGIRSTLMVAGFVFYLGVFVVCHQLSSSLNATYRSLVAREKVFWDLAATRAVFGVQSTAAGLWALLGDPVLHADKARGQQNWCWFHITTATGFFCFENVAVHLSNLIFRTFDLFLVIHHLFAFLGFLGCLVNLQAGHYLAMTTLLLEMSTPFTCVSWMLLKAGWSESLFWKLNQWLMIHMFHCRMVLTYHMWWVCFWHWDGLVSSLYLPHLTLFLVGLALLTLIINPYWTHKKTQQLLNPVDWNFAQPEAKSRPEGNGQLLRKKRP
UniProt Q7Z4R8, sequence (Q7Z4R8 whole entry, looked up): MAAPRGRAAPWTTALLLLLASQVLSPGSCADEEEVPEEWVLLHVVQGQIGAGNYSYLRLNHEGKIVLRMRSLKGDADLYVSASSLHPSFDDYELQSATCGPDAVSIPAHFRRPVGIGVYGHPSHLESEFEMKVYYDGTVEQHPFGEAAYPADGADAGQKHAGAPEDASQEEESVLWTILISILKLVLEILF
UniProt P24863, sequence (P24863 whole entry, looked up): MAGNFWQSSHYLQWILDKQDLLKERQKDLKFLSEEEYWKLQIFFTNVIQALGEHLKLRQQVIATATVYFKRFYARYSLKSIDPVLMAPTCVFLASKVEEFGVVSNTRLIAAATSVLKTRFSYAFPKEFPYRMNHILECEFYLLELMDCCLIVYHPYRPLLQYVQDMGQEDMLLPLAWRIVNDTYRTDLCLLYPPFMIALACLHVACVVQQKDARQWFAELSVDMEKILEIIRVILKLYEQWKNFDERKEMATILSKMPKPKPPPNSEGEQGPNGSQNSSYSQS
UniProt Q00535, sequence (Q00535 whole entry, looked up): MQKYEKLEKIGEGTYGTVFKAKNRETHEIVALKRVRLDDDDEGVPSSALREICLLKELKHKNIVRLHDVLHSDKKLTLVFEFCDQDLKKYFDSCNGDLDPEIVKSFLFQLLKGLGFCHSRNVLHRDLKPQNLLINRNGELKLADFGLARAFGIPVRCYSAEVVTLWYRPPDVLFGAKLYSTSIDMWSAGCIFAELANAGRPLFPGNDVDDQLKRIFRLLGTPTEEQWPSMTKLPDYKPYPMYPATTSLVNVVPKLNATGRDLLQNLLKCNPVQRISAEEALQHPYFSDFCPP

Row | Target | log2 fold change
1 | CFAP36 isoform 2 (UniProt Q96G28) | 0.005
2 | CENPE (UniProt Q02224) | -0.061
3 | CASP10 isoform 4 (UniProt Q92851) | -0.016
4 | COPS3 isoform 2 (UniProt Q9UNS2) | -0.165
5 | COX7B (UniProt P24311) | 0.04
6 | CCM2 isoform 2 (UniProt Q9BSQ5) | -0.01
7 | CRTC1 isoform 2 (UniProt Q6UUV9) | -0.069
8 | CDK5 (UniProt Q00535) | 0.002
9 | C15orf41 (UniProt Q9Y2V0) | -0.022
10 | C6orf120 (UniProt Q7Z4R8) | -0.155
11 | C9orf72 (UniProt Q96LT7) | 0.075
12 | C19orf54 (UniProt Q5BKX5) | 0.036
13 | CDK19 (UniProt Q9BWU1) | -0.068
14 | CASP9 (UniProt P55211) | 0.048
15 | CRTC3 (UniProt Q6UUV7) | -0.117
16 | CCNC (UniProt P24863) | -0.011
17 | CCNDBP1 (UniProt O95273) | -0.094
18 | CIR1 (UniProt Q86X95) | 0.142
19 | CDK8 (UniProt P49336) | -0.044
20 | COX17 (UniProt Q14061) | -0.051
21 | CRYM-AS1 (UniProt A6NIL9) | 0.089
22 | CORO2A (UniProt Q92828) | -0.038
23 | CSNK1D (UniProt P48730) | -0.019
24 | CDCA2 (UniProt Q69YH5) | -0.038
25 | CMTM3 (UniProt Q96MX0) | 0.02
26 | CDK17 isoform 2 (UniProt Q00537) | 0.046
27 | CDKN1B (UniProt P46527) | 0.025
28 | CAB39L (UniProt Q9H9S4) | -0.169
29 | CLN8 (UniProt Q9UBY8) | 0.145

Compound: CN(CCOC1=CC=C(C=C1)C[C@H]2C(=O)NC(=O)S2)C3=CC=CC=N3 (racemic) [rosiglitazone]
Assay: as above
In short: as §1

Row | Target | log2 fold change
30 | CFAP36 isoform 2 (UniProt Q96G28) | 0.06
31 | CENPE (UniProt Q02224) | 0.03
32 | C22orf39 (UniProt Q6P5X5) | -0.119
33 | CASP10 isoform 4 (UniProt Q92851) | -0.093
34 | COPS3 isoform 2 (UniProt Q9UNS2) | -0.046
35 | COX7B (UniProt P24311) | -0.033
36 | CCM2 isoform 2 (UniProt Q9BSQ5) | 0.032
37 | CRTC1 isoform 2 (UniProt Q6UUV9) | 0.065
38 | CDK5 (UniProt Q00535) | 0.041
39 | CCDC167 (UniProt Q9P0B6) | -0.084
40 | C6orf120 (UniProt Q7Z4R8) | 0.06
41 | C9orf72 (UniProt Q96LT7) | -0.033
42 | CRTC3 (UniProt Q6UUV7) | 0.148
43 | CCNC (UniProt P24863) | -0.022
44 | CCNDBP1 (UniProt O95273) | 0.032
45 | CIR1 (UniProt Q86X95) | -0.169
46 | CDK8 (UniProt P49336) | -0.02
47 | CHAF1A (UniProt Q13111) | -0.018
48 | CRYM-AS1 (UniProt A6NIL9) | -0.068
49 | CORO2A (UniProt Q92828) | 0.011
50 | CSNK1D (UniProt P48730) | -0.062
51 | CMTM3 (UniProt Q96MX0) | -0.324 (active)
52 | CDK17 isoform 2 (UniProt Q00537) | 0.038
53 | CDKN1B (UniProt P46527) | 0.067
54 | CAB39L (UniProt Q9H9S4) | 0.107
55 | CHST10 (UniProt O43529) | 0.081
56 | CLN8 (UniProt Q9UBY8) | 0.327
